This excerpt belongs to a sample that is enriched for hits.
Chlamy TAG: inducers of triacylglycerol accumulation in Chlamydomonas reinhardtii algae; Chlamydomonas reinhardtii TAG, Nile Red fluorescence, 72 h; calls only at 10 µM (by protocol); 0.84% of 44,000 active; call rule not given here;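 note: hits raise Nile Red signal meaning more stored TAG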
An asterisk follows results filed as active.

Results for CCC(NC(=O)c1cc(C)oc1C)c1ccccc1 (stereo not drawn) ?
Chlamy TAG: inactive

What do the screens show for `CCc1ccc(CN2CCC(C(=O)N(CCO)Cc3ccccc3)CC2)cc1`?
Chlamy TAG: inactive

What do the screens show for `O=C1C2C3CCC(C3)C2C(=O)N1c1nccs1` (stereo not drawn)?
Chlamy TAG: active

Results for COc1ccccc1CC(=O)NC1CC(C)(C)NC(C)(C)C1 ?
Chlamy TAG: inactive

Results for O=C(c1ccc([N+](=O)[O-])cc1)N1CCN(CC2CC3C=CC2C3)CC1 (stereo not drawn) ?
Chlamy TAG: active

What do the screens show for `O=C1NCC2=C1C(c1ccccc1O)Nc1ccccc1N2` (stereo not drawn)?
Chlamy TAG: inactive

How did C=CCc1ccc(OCCCOc2ccc(C=O)cc2)c(OC)c1 do in these assays?
Chlamy TAG: inactive

How did O=C(Nc1ccccc1)c1cc(S(=O)(=O)N2CCCCC2)ccc1Cl do in these assays?
Chlamy TAG: inactive

What do the screens show for `COc1ccc(-c2nc(-c3ccc(C)cc3)no2)cc1[N+](=O)[O-]`?
Chlamy TAG: inactive

What do the screens show for `Clc1ccc(OCCCCN2CCCC2)c(Br)c1`?
Chlamy TAG: active

How did O=S(=O)(Nc1nc2ccccc2s1)c1ccccc1 do in these assays?
Chlamy TAG: inactive

How did COc1ccc(N2CCN(C(=O)c3ccccc3C)CC2)cc1 do in these assays?
Chlamy TAG: inactive

What do the screens show for `OC1(C#CCN2CCOCC2)CCCCC1`?
Chlamy TAG: inactive

What do the screens show for `Cc1cc(OCC(O)CN2CCN(CCO)CC2)ccc1C(C)C` (stereo not drawn)?
Chlamy TAG: active

What do the screens show for `COc1ccc(Cc2nc(-c3ccc(OC)c(OC)c3)no2)cc1`?
Chlamy TAG: inactive

How did COc1ccc(CN2CCN(Cc3ccc(SC)cc3)CC2)c(OC)c1OC do in these assays?
Chlamy TAG: inactive

Results for CCc1ccc(CN2CCC(N3CCN(c4ccccc4OC)CC3)CC2)cc1 ?
Chlamy TAG: inactive

What do the screens show for `COc1cc(OC)c(CNc2ccccc2SC)cc1Br`?
Chlamy TAG: inactive

Results for Cc1cc(Br)ccc1OCCCCN1CCOCC1 ?
Chlamy TAG: inactive

Results for C=CCc1cc(C)ccc1OCCOCCN1CCN(C)CC1 ?
Chlamy TAG: inactive

What do the screens show for `COc1ccc(C(C[N+](=O)[O-])C2(c3ccccc3)C(=O)c3ccccc3C2=O)cc1` (stereo not drawn)?
Chlamy TAG: inactive

Results for CCCCOC(=O)Nc1nc2ccc(S(C)(=O)=O)cc2s1 ?
Chlamy TAG: inactive

What do the screens show for `Brc1ccc(C2=CSC3=NCCN23)cc1`?
Chlamy TAG: inactive

What do the screens show for `Clc1ccc(OCCCN2CCOCC2)c(Br)c1`?
Chlamy TAG: active

What do the screens show for `CN(CCC#N)C12CC3CC(CC(C3)C1)C2`?
Chlamy TAG: active

Results for Cc1ccc(Cn2cnc3sc4c(c3c2=O)CCC4)c(C)c1 ?
Chlamy TAG: inactive

Results for COCC(=O)Nc1cccc([N+](=O)[O-])c1C ?
Chlamy TAG: inactive

How did O=[N+]([O-])c1ccc(Nc2c[nH]c3ccccc23)cc1 do in these assays?
Chlamy TAG: inactive

Results for Cc1ccc(C)c(NC(=O)c2c(F)cccc2F)c1 ?
Chlamy TAG: inactive

What do the screens show for `CN1CCN(c2ccc(C(=O)c3ccc(Cl)cc3)cc2[N+](=O)[O-])CC1`?
Chlamy TAG: inactive

How did CCOC(=O)N1CCN(CC(O)COCCC23CC4CC(CC(C4)C2)C3)CC1 (stereo not drawn) do in these assays?
Chlamy TAG: inactive

What do the screens show for `CCOc1ccccc1NC(=O)CCCOc1ccc(C)cc1`?
Chlamy TAG: inactive

How did COc1ccc(S(=O)(=O)CCc2nnc(NC(=O)c3ccc(C)c([N+](=O)[O-])c3)s2)cc1 do in these assays?
Chlamy TAG: inactive

How did CN(C)c1ccc(NC(=O)Nc2ccc3nc(-c4ccccn4)c(-c4ccccn4)nc3c2)cc1 do in these assays?
Chlamy TAG: active

How did Cc1ccc(-c2csc(NC(=O)c3ccc(Br)o3)n2)c(C)c1 do in these assays?
Chlamy TAG: inactive

What do the screens show for `O=[N+]([O-])c1ccc(CN2CCCCCC2)cc1`?
Chlamy TAG: inactive

What do the screens show for `O=[N+]([O-])c1ccc(N2CCN(Cc3ccsc3)CC2)cc1`?
Chlamy TAG: inactive

How did CC(=O)C1=C(C)NC(SCC(=O)c2ccc(F)cc2)=C(C#N)C1c1ccc(Cl)cc1 (stereo not drawn) do in these assays?
Chlamy TAG: inactive

How did O=[N+]([O-])c1ccc(CN2CCN(C3CCCCCC3)CC2)cc1 do in these assays?
Chlamy TAG: active

Results for CCCS(=O)(=O)N1CCN(C(=O)c2ccc(Cl)cc2)CC1 ?
Chlamy TAG: inactive

Results for CCOc1ccc(C(C)NC(=O)C2CC2)cc1 (stereo not drawn) ?
Chlamy TAG: inactive

What do the screens show for `Nn1c(SCC(=O)NC23CC4CC(CC(C4)C2)C3)nnc1-c1ccc(Cl)cc1Cl`?
Chlamy TAG: active

How did CN(CC(O)COCc1ccc2c(c1)OCO2)C1CCCCC1 (stereo not drawn) do in these assays?
Chlamy TAG: inactive

From PubChem
